Test results as given in the supplement of paper PMC6555819.

Test system: VDR:RXRa (NR concentration 270 nM, RXRa partner concentration 90 nM)
Assay: PBM binding z-score (relative to random genomic background probes); higher = stronger binding; sequences stand for … in GC…GCGATTGACAGCGTAGAATGAAGG
Procedure: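 Protein-binding microarray (Agilent 4x180K custom design, double-stranded 60-nt probes: 5' GC cap, 34-nt variable region, 24-nt constant primer region; full probe sequence given). Purified or IVT nuclear receptor:RXRα heterodimers (3:1 NR:RXRα, mostly 270:90 nM) or homodimers were incubated for 1 h in PBS with 2% milk and no ligand, then detected with Alexa488 antibodies. Fluorescence from o1-orientation probes (~5 replicates averaged) was converted to z-scores against 500 random hg19 background probes. Variable regions are seed direct-repeat (DR0–DR5) sites, all their single-nucleotide variants and half-site ablations.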

Point of comparison: CGAACTAGGTCAAGGCCAGTGAATCTCCGCACGC, PBM binding z-score 1.31. Against it:
- TGTCAACGTTCAAAGGTAACGTAAGTATCCACAC — lower, 0.617
- ATCGAAAGGTCTAAGGTGAGTATACCCACCCGAA — lower, 0.393
- TCTGCTAGGTCAACGATGGTCAGTTAATCTGCTA — higher, 1.62
- CGAACGAGGTCATGAGTTGATAGCAAATGCCGAT — higher, 5.57
- TGTCAAAGGTCAAAGGTAACGTAAGTATCCACAC — higher, 6.2
- TCTATTAGTTGATTAGGGCAACCGAAACAGCGGA — lower, 0.711
- AGCGAAAGGTCGAGGTGAGTATAGAGAAAGGGAA — higher, 2.71
- TAGCCTAGGTCATGCGGGCCAATATAGTGTCGGC — higher, 3.64
- ATCGAAAGGTCGAAGGTGCGTATACCCACCCGAA — higher, 2.58
- CCTAGTGGGCCAAGGTCATTGATCAGTCAAAGCA — higher, 3.33
- CCTGCTAGGTCATGGTCAGCGAATCTACAGTATG — higher, 1.5
- CAAACTAGGTCACAGTGGTCAAAGTCCGTGCGTA — higher, 4.36
- ACTTACGGCTCAACGAGGTTATAGCACGCGTATA — higher, 1.53
- AGAATGAGGTTAAACGTAGATCAGGGAAGAAAGT — higher, 2.03
- GGAACGAGGGCAAAGTTCATAGCATCTGTCGACG — higher, 5.05
- TTACCAAGGTGAACGGTCGTTGATGCACGCCTTG — lower, 0.0102
- CGTCCAAGGTCTAGGTCAGTGAAAGAGACTCGAA — lower, 0.105
- CCGAGTAGGTTACTAGGGGGCATTCAGTGCGAAT — higher, 5.13
- AGTCAAAGTTTATCTAGGTAACGTAAGATATGCT — lower, 0.584
- CGTCCAAGGTCAAAGGTCAATGAAGAGATGACGG — higher, 7.06
- CCTACTGGGCCGTTCAGAGGTCATTGATCATATG — higher, 3.58
- CCGAATAGGTTACGAGGGGGCATTCAGTGCGAAT — higher, 5.89
- ATCGAAAGGTCGACGAGGTGAGTAAACACCGTTT — higher, 5.22
- CCTTAGGGGTCAAGGTTATAGCACGGGTGGTACG — higher, 6.11
- AATACGGGGTCACTAGGCCAGAGTAGGTACGAAT — higher, 6.16
- CCTACGGGGCCACGAAAGGTCATTGATTCAGTGA — higher, 5.53
- CCTAGTTGGTCAAGGTCACATACGCTATAGGTAC — higher, 4.04
- CCGACTGGGGCAAGGTCACCATAACGCACAGCCA — higher, 3.26
- ATATGTAGGTTACCTGGGGTCATTCAGACTAGGC — higher, 6.78
- GCTTAAGGGTCAAAGGTTATAGCATGAATAGAAT — higher, 6.45
- CGTCCAAGGTCATAGGAGGTCAATGAAGACAGAT — higher, 7.01
- AGAATGAGGTTACTAAAGATCAGGGAAACGCTTG — lower, 0.79
- CGTCCAAGGTCATTGGAGGTCAGTGAAGACAGAT — higher, 7.03
- CCGACGGGGGCAAAGGTTACCATACTCAGTACGA — higher, 5.11
- CGAACTAGGTCGAGGACAGTGAATCTCCGCACGC — lower, 0.0505
- GCTTACGGGTCCAAGGTTATAGCATGAATAGAAT — lower, 1.26
- TCTAGTTGGTCACGGAGGTCACAAACGACGGGTA — higher, 5.62
- CAAACTAGGTCAAGGTCTAAGTCGGTTTGTGCCA — higher, 1.95
- CGTCAAAGATCAAGGTAACGTAACAGAAAGCAGC — lower, -0.129
